# Test results as given in PubChem BioAssay (NCATS).
# Inconclusive results are not listed. Active and inactive are the calls of the source. The call rests on the fitted dose curve; in most records, active means well fitted inhibition curve with a large enough effect; inconclusive means small, poorly fitted or top-dose-only effect; inactive means flat fitted curve, though single readings scatter.
# Columns and labels:
# Assay in all cases: qHTS profiling for inhibitors of Plasmodium falciparum proliferation (AID 504749); further: nearly all actives have a fitted effect of over 60% in size
# Conditions in all cases: P. falciparum in erythrocytes, SYBR Green DNA, 72 h; series mostly up to 28.7 µM
# [1] = tested on: CP265
# In short: (§1)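 SYBR Green fluorescence of parasite DNA, read after lysis and overnight dark incubation, measured growth over 72 h in erythrocyte culture at 0.3% parasitemia and 2.5% hematocrit. Data normalised to DMSO and 0.29 uM artemisinin, with plate-drift correction.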
# [2] = tested on: CP266
# In short: as §1
# [3] = tested on: CP286
# In short: as §1
# [4] = tested on: CP297
# In short: as §1
# [5] = tested on: DIV14
# In short: as §1
# [6] = tested on: DIV17
# In short: as §1
# [7] = tested on: Dd2
# In short: as §1
# [8] = tested on: ECU
# In short: as §1
# [9] = tested on: FAB9
# In short: as §1
# [10] = tested on: CP268
# In short: as §1
# [11] = tested on: CP269
# In short: as §1
# [12] = tested on: CP291
# In short: as §1
# [13] = tested on: CP305
# In short: as §1
# [14] = tested on: CP315
# In short: as §1
# [15] = tested on: CP325
# In short: as §1
# [16] = tested on: CP329
# In short: as §1
# [17] = tested on: DFO2036
# In short: as §1
# [18] = tested on: DIV30
# In short: as §1
# [19] = tested on: CP262
# In short: as §1
# [20] = tested on: CP335
# In short: as §1
# Potency means the concentration at half of the fitted maximal effect.
Structure (SMILES),Potency [1],Potency [2],Potency [3],Potency [4],Potency [5],Potency [6],Potency [7],Potency [8],Potency [9],Potency [10],Potency [11],Potency [12],Potency [13],Potency [14],Potency [15],Potency [16],Potency [17],Potency [18],Potency [19],Potency [20]
OC(CCN1CCCCC1)(c1ccccc1)c1ccccc1,8.91 µM (active),inactive,11.2 µM (active),6.01 µM (active),4.26 µM (active),6.75 µM (active),10 µM (active),inactive,inactive,,,,,,,,,,,
Oc1c(I)cc(I)c2cccnc12,,,,,inactive,,,inactive,inactive,,,,,,,,,,,
CC/C(=C(/CC)c1ccc(O)cc1)c1ccc(O)cc1,inactive,inactive,inactive,inactive,,inactive,inactive,inactive,inactive,inactive,inactive,inactive,inactive,inactive,inactive,inactive,inactive,inactive,,
C#C[C@]1(O)CC[C@H]2[C@@H]3CCc4cc(OC5CCCC5)ccc4[C@H]3CC[C@@]21C,,,inactive,inactive,,inactive,inactive,inactive,inactive,inactive,inactive,inactive,inactive,inactive,inactive,inactive,inactive,inactive,,
Cc1cccc(C)c1NC(=O)CN1CCN(CCCC(c2ccc(F)cc2)c2ccc(F)cc2)CC1,inactive,inactive,inactive,,,,,,inactive,inactive,,inactive,inactive,inactive,inactive,inactive,inactive,,,
NC(CS)C(=O)O (configuration not stated),,,,,6.75 µM (active),9.53 µM (active),,,,,,,,inactive,,inactive,12.6 µM (active),16.9 µM (active),inactive,
Clc1ccc2c(c1)CCc1cccnc1C2=C1CCNCC1,,,10 µM (active),,7.57 µM (active),9.53 µM (active),4.47 µM (active),,inactive,,,,,,,,inactive,16.9 µM (active),,
O=c1c(-c2ccccc2)c1-c1ccccc1,,,7.94 µM (active),,,10.7 µM (active),10 µM (active),,,,,,,,,,,,inactive,
Oc1ccc(Cl)c2cccnc12,inactive,inactive,,inactive,inactive,inactive,,inactive,inactive,inactive,inactive,inactive,inactive,inactive,inactive,inactive,inactive,inactive,,
COc1ccc(CCN2CCC(Nc3nc4ccccc4n3Cc3ccc(F)cc3)CC2)cc1,3.98 µM (active),,2.51 µM (active),5.36 µM (active),4.78 µM (active),4.78 µM (active),8.91 µM (active),2 µM (active),3.16 µM (active),4.78 µM (active),4.78 µM (active),4.26 µM (active),4.26 µM (active),12 µM (active),4.26 µM (active),9.53 µM (active),3.55 µM (active),13.5 µM (active),,3.79 µM (active)
CCOc1ccc2nc3cc(N)ccc3c(N)c2c1,11.2 µM (active),,1.41 µM (active),15.1 µM (active),7.57 µM (active),15.1 µM (active),2.51 µM (active),8.91 µM (active),7.94 µM (active),15.1 µM (active),9.53 µM (active),12 µM (active),9.53 µM (active),4.26 µM (active),,15.1 µM (active),5.62 µM (active),,,6.01 µM (active)
COc1cccc2c1C(=O)c1c(O)c3c(c(O)c1C2=O)C[C@@](O)(C(C)=O)C[C@@H]3O[C@H]1C[C@H](N)[C@H](O)[C@H](C)O1,2 µM (active),8.49 µM (active),2 µM (active),7.57 µM (active),1.9 µM (active),1.35 µM (active),2.24 µM (active),8.91 µM (active),3.98 µM (active),6.01 µM (active),4.78 µM (active),5.36 µM (active),4.78 µM (active),7.57 µM (active),8.49 µM (active),6.01 µM (active),4.47 µM (active),6.75 µM (active),,4.78 µM (active)
CC(=O)N/N=C/c1ccc([N+](=O)[O-])o1,,inactive,inactive,,inactive,,12.6 µM (active),,,inactive,inactive,inactive,inactive,inactive,inactive,inactive,,inactive,,inactive
CC(C)(C)CC(C)(C)c1ccc(O)c(Cc2ccc(Cl)cc2Cl)c1,3.16 µM (active),4.78 µM (active),2.51 µM (active),1.69 µM (active),0.601 µM (active),1.07 µM (active),1.58 µM (active),2 µM (active),5.62 µM (active),0.757 µM (active),1.51 µM (active),3.38 µM (active),,3.79 µM (active),3.79 µM (active),4.78 µM (active),2 µM (active),1.51 µM (active),,1.51 µM (active)
CCCCCCC[N+](CC)(CC)CCCCc1ccc(Cl)cc1,2.82 µM (active),2.56 µM (active),1.12 µM (active),2.03 µM (active),0.809 µM (active),0.809 µM (active),2 µM (active),1.58 µM (active),3.55 µM (active),2.56 µM (active),1.61 µM (active),1.81 µM (active),0.572 µM (active),2.28 µM (active),2.28 µM (active),1.81 µM (active),1.78 µM (active),2.28 µM (active),,1.81 µM (active)
C[C@@H]1CN(CCCn2c3ccccc3c3ccccc32)C[C@H](C)N1,7.94 µM (active),inactive,12.6 µM (active),,2.39 µM (active),4.78 µM (active),6.31 µM (active),10 µM (active),inactive,,,,,inactive,,,14.1 µM (active),9.53 µM (active),,
CN1CCC(=C2c3ccccc3Sc3ccccc32)CC1,7.08 µM (active),,11.2 µM (active),8.49 µM (active),7.57 µM (active),12 µM (active),4.47 µM (active),7.08 µM (active),,,13.5 µM (active),9.53 µM (active),,,,,10 µM (active),9.53 µM (active),,12 µM (active)
CCCCCCCCCCCCCCCC[N+](C)(C)CCN(Cc1ccc(OC)cc1)c1ncccn1,inactive,,,inactive,7.21 µM (active),,,1.12 µM (active),inactive,inactive,,,inactive,inactive,,inactive,,inactive,,
COc1cc(-c2ccc(=O)[nH]n2)ccc1OC(F)F,0.316 µM (active),inactive,inactive,,inactive,,inactive,inactive,,inactive,,inactive,inactive,,inactive,,0.501 µM (active),,,
CN1CCC[C@@H]1c1cccnc1,inactive,inactive,inactive,inactive,,inactive,inactive,inactive,inactive,inactive,inactive,inactive,inactive,inactive,inactive,inactive,inactive,inactive,,inactive
CN(C)CCOc1ccccc1Cc1ccccc1,2.24 µM (active),,,4.26 µM (active),8.49 µM (active),10.7 µM (active),5.01 µM (active),,inactive,,,,,inactive,,,6.31 µM (active),inactive,,
CC(C)=CCC1C(=O)N(c2ccccc2)N(c2ccccc2)C1=O,inactive,inactive,,,,,,,inactive,inactive,,,,inactive,,,,,,
CCN(CC)CCOc1ccc(C(O)(Cc2ccc(Cl)cc2)c2ccc(C)cc2)cc1 (configuration not stated),,,10 µM (active),16.9 µM (active),9.53 µM (active),15.1 µM (active),10 µM (active),,inactive,19 µM (active),15.1 µM (active),13.5 µM (active),,,,,,,,12 µM (active)
COc1c(C)c2c(c(O)c1C/C=C(\C)CCC(=O)O)C(=O)OC2,3.16 µM (active),,3.16 µM (active),5.1 µM (active),6.42 µM (active),6.42 µM (active),3.55 µM (active),5.01 µM (active),,,5.1 µM (active),4.05 µM (active),4.05 µM (active),,,6.42 µM (active),2.51 µM (active),5.1 µM (active),,3.22 µM (active)
COc1ccc(CN2CCN(C(c3ccc(F)cc3)c3ccc(F)cc3)CC2)c(OC)c1OC,11.2 µM (active),,7.08 µM (active),,12 µM (active),12 µM (active),7.94 µM (active),12.6 µM (active),,,15.1 µM (active),,,,16.9 µM (active),,,16.9 µM (active),,6.01 µM (active)
CCCCOc1cc(C(=O)NCCN(CC)CC)c2ccccc2n1,inactive,,inactive,inactive,,inactive,inactive,inactive,inactive,inactive,inactive,inactive,inactive,inactive,inactive,inactive,inactive,inactive,,inactive
CN=C(NC#N)Nc1ccc(C2=NNC(=O)CC2C)cc1 (configuration not stated),,inactive,,inactive,inactive,inactive,,,,inactive,inactive,inactive,inactive,inactive,inactive,inactive,,inactive,,inactive
